27 compounds from PubChem BioAssay (NCATS) can be followed below.

Where “and” joins values, the source holds several entries; their conditions need not be identical. Identical values can stand only once. Results filed as inconclusive are left out. A number with no mark means an inactive call. Calls of active or inactive are those of the source. Calls follow the shape of the dose curve; as a rule, active = well fitted cell-killing curve with a large enough effect; inconclusive = small, poorly fitted or top-dose-only effect; inactive = flat fitted curve, though single readings scatter.
Potency is read from the fitted curve at half-maximal effect.

The experiment is described as follows: Cellular viability qHTS for adrenocortical cancer (ACC) cell line NCI-H295R (AID 1963990). Also: nearly all actives have a fitted effect of over 60% in size.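 As to activity change, negative = viability loss: 0% = DMSO only wells and -100% = full killing with cytotoxic reference compound.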 The note with it: CellTiter-Glo ATP luminescence, 48 h; series mostly up to 46.1 µM; activity change, negative = viability loss: at the top concentration. A digest of the protocol:
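Luminescent ATP read-out (CellTiter-Glo, 20 min RT) after 48 h drug exposure of NCI-H295R cells; a titration up to 46 uM final. Data normalized to doxorubicin (100% inhibition) and DMSO (0%); 4-parameter fit gives IC50, max response.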
On to `Cn1c(CCCCCCC(=O)NO)nc2cc(N(CCCl)CCCl)ccc21`, for which the Potency was 8.91 µM (active).

Consider `CC(O)(CS(=O)(=O)c1ccc(F)cc1)C(=O)Nc1ccc(C#N)c(C(F)(F)F)c1` (configuration not stated), for which the “activity change, negative = viability loss” value is -11.1%.

Take `O=C1C(I)=CC(=C(c2cc(I)c(O)c(I)c2)c2ccccc2C(=O)O)C=C1I`: the Potency is 20.6 µM (active).

In the case of `CC#C[C@]1(O)CC[C@H]2[C@@H]3C[C@H](C)C4=CC(=O)CC[C@]4(C)[C@H]3CC[C@@]21C`, the Potency was 8.2 µM (active).

Turning to `C[C@]12CC[C@H]3[C@@H](CCC4=CC(=O)CC[C@@H]43)[C@@H]1CC[C@@H]2OC(=O)CCC1CCCCC1`, the “activity change, negative = viability loss” value was -23.7%.

`CNC(C)Cc1ccc2c(c1)OCO2` (configuration not stated): the “activity change, negative = viability loss” value was 1.2% [at 92.7 µM].

As to `Nc1c(Cl)c(Cl)c(Cl)c(Cl)c1Cl`, the “activity change, negative = viability loss” value was -10.2% [at 92.7 µM].

For the compound `CC[C@@H](CO)NC(=O)[C@@H]1C=C2c3cccc4[nH]cc(c34)C[C@H]2N(C)C1`, the “activity change, negative = viability loss” value was -22.2%.

For `O=c1oc2ccccc2c(O)c1C(CC(O)c1ccc(-c2ccc(Br)cc2)cc1)c1ccccc1` (configuration not stated), the Potency is 18.4 µM (active).

For the compound `CCOP(=S)(OCC)Oc1ccc2c(C)c(Cl)c(=O)oc2c1`, the “activity change, negative = viability loss” value is -21.9%.

As to `O=C1NCN(c2ccccc2)C12CCN(CC1COc3ccccc3O1)CC2` (configuration not stated), the “activity change, negative = viability loss” value is -14.9%.

For `CCN(CCO)CCn1c(Cc2ccccc2)nc2c1c(=O)n(C)c(=O)n2C`, the “activity change, negative = viability loss” value was -0.2%.

For the compound `COc1cc(C)[nH]c(=O)c1CNC(=O)c1c(C)n([C@H](C)C2CCN(CC(F)(F)F)CC2)c2ccccc12`, the “activity change, negative = viability loss” value was -28.7%.

Regarding `Oc1ccccc1-c1ccccc1`, the “activity change, negative = viability loss” value was -10.3%.

In the case of `CC(N[C@H]1C[C@@H]1c1ccccc1)c1ccc2c(c1)OCCO2` (some centres not stated), the “activity change, negative = viability loss” value was -24.9%.

`O=C1c2ccccc2C(=O)C1C(=O)C(c1ccccc1)c1ccccc1`: the Potency was 23.1 µM (active).

With `Cc1cccc(Cc2cnc[nH]2)c1C`, the “activity change, negative = viability loss” value was -19.4%.

As to `OC(c1ccccc1)(c1ccccc1)C1CCNCC1`, the “activity change, negative = viability loss” value was -0.339%.

Take `O=c1[nH]c2ccccc2n1C1CCN(CCCC(c2ccc(F)cc2)c2ccc(F)cc2)CC1`: the Potency was 23.1 µM (active).

Consider `C[C@]12CCC(=O)C(O)=C1CC[C@@H]1[C@@H]2CC[C@]2(C)C(=O)CC[C@@H]12`, for which the Potency entry was “inactive”.

Turning to `COC(=O)[C@@]12OC[C@]34[C@H]([C@@H](O)[C@@H]1O)[C@@]1(C)CC(=O)C(O)=C(C)[C@@H]1C[C@H]3OC(=O)[C@H](OC(=O)/C=C(\C)C(C)C)[C@@H]24`, the Potency is 12.6 µM (active).

`CC(=O)O[C@@]12CO[C@@H]1C[C@H](O)[C@@]1(C)C(=O)[C@H](O)C3=C(C)[C@@H](O)C[C@@](O)([C@@H](OC(=O)c4ccccc4)[C@H]21)C3(C)C`: the “activity change, negative = viability loss” value was -15.6%.

Take `CCC1(CCC(C)C)C(=O)NC(=O)NC1=O`: the “activity change, negative = viability loss” value was -14% [at 92.7 µM].

Take `CC(C)(NC(=O)O[C@@H]1CN2CCC1CC2)c1csc(-c2ccc(F)cc2)n1`: the “activity change, negative = viability loss” value is -33.3%.

Take `CC[C@]1(O)CC[C@H]2[C@@H]3CCC4=CCCC[C@@H]4[C@H]3CC[C@@]21C`: the Potency is 2.91 µM (active).

As to `CC(C)(C)CC(C)(C)c1ccc(O)cc1`, the Potency is 8.91 µM (active) and 13 µM (active).

For `CC(Cc1ccccc1)NCCn1cnc2c1c(=O)n(C)c(=O)n2C` (configuration not stated), the “activity change, negative = viability loss” value is -11.7% [at 92.7 µM].
